From ChEMBL document CHEMBL1157539, “Thousands of chemical starting points for antimalarial lead identification” (Nature, 2010)

Legend:
Assay type in all cases: functional
Plasmodium falciparum [1] = experiment: GSK_TCMDC: Inhibition of Plasmodium falciparum 3D7 in whole red blood cells, using parasite LDH activity as an index of growth. Test compounds present at 2uM
Plasmodium falciparum [2] = experiment: GSK_TCMDC: Inhibition of Plasmodium falciparum Dd2 in whole red blood cells, using parasite LDH activity as an index of growth. Test compounds present at 2uM
HepG2 = experiment: GSK_TCMDC: Percent inhibition of human HepG2 cell line. Test compounds present at 10uM.

SMILES	Inhibition (Plasmodium falciparum [1]) [%]	Inhibition (Plasmodium falciparum [2]) [%]	Inhibition (HepG2) [%]
CC(Nc1nncc(-c2cccc(F)c2)n1)c1ccc(F)cc1 (stereo unspecified)	95	89	4
CC(C)n1ncc2c(C(=O)N3CCCC4CCCCC43)cc(C3CC3)nc21 (stereo unspecified)	99	92	7
COc1cc(Nc2nccc(N3CCC(NS(=O)(=O)c4ccc(NC(C)=O)cc4)CC3)n2)cc(OC)c1OC	91	42	0
COc1ccc(CNCc2cccc(-c3ccc(-c4nc5cccc(C)c5[nH]4)s3)c2)cc1.O=C(O)C(F)(F)F	100	65	24
CCN(CC)CCN1C(=O)c2oc3ccc(F)cc3c(=O)c2C1c1cccc(Cl)c1 (stereo unspecified)	99	93	0
O=C(Nc1ccc(Cn2nc(Cl)c(N3CCCNCC3)cc2=O)cc1)Nc1ccc(-c2ccccc2)cc1.O=C(O)C(F)(F)F	87	36	89
COc1ccc(CN2CCN(Cc3cc(Cl)ccc3O)CC2CCO)c(C)c1C (stereo unspecified)	94	76	1
CCOc1cc(Cc2cnc(N)nc2N)cc(OCC)c1-n1cccc1 [EPIROPRIM]	98	0	0
Cn1c(-c2ccccc2)cc2c3c(N)nc(N)nc3ccc21	100	30	27
Cc1cccc(C)c1CNc1cccc(-c2nc(C)c(C)[nH]2)c1.Cl	99	44	58
Cc1cc(CN2CCC(N3CC(c4ccccc4)(c4ccccc4)OCC3=O)C2)ccc1O.O=C(O)C(F)(F)F (stereo unspecified)	89	52	3
COc1ccc(CC(=O)NC2CCN(c3ccnc4cc(Cl)ccc34)C2)cc1.O=C(O)C(F)(F)F (stereo unspecified)	100	88	0
COc1ccc2nccc([C@@H](O)CN3CCC(NC(=O)c4ccc(Cl)c(OC)c4)CC3)c2c1	87	28	26
CCOc1ccc(C(C)NC(=O)Cc2ccccc2F)cc1OCC (stereo unspecified)	96	44	15
O=C(Nc1cc(C(F)(F)F)cc(C(F)(F)F)c1)N1CCC(CCN2CCC(c3c[nH]c4ccccc34)CC2)CC1	91	16	17
COc1ccc(CN2CCC(CN3CC4(OC3=O)c3ccccc3-c3ccccc34)C2)c(O)c1 (stereo unspecified)	100	79	22

SMILES	Inhibition (Plasmodium falciparum [1]) [%]	Inhibition (Plasmodium falciparum [2]) [%]	Inhibition (HepG2) [%]
COc1ccc2[nH]c(/C=C/c3cccc4ccc(C)nc34)nc2c1	98	77	25
COc1ccc(Cc2c(C)nc3nc(N)nc(N)c3c2C)cc1.Cl	93	2	61
Cc1ccc(C(CC(=O)Nc2nccs2)c2ccc(OC(C)C)cc2)cc1 (stereo unspecified)	94	90	5
O=C(Nc1nccs1)c1cc(-c2cccnc2)nc2ccc(Br)cc12	100	79	7
CN(c1ccc(F)cc1)S(=O)(=O)c1ccc(Cl)c(C(=O)Nc2cccc(C#N)c2)c1	95	58	5
CN1CCOc2ccc(Nc3nnc(-c4cccc(-c5cccnc5)c4)o3)cc2C1	100	100	0
CN1CCN(c2ccc(Nc3ncc(C#N)c(Nc4ccccc4C(N)=O)n3)cc2)CC1.Cl	92	93	43
O=[N+]([O-])c1ccc(C(O)P(=O)(c2ccccc2)c2ccccc2)cc1 (stereo unspecified)	98	1	1
CN1CCCC(CN2CCN(Cc3cccc(-c4cccc(-c5nc6ccccc6[nH]5)c4)c3)CC2)C1.O=C(O)C(F)(F)F (stereo unspecified)	100	99	45
Cc1[nH]c(C)c(-c2cccc(-c3ccc(OC(F)(F)F)cc3)c2)c(=O)c1Br	97	96	45
CC(C)C[C@H](Nc1ccnc(NCC2CCCCC2)n1)C(=O)NCCOc1ccccc1.O=C(O)C(F)(F)F	89	73	37
Cl.NC1=NC2(CCCC2)N(c2ccc(Cl)cc2)C(N)=N1	97	0	0
CCC[C@@H]([C@@H](CC1CCCCC1)C(=O)N[C@H](C(=O)Nc1nccs1)C(C)(C)SCCOCCOCC)N(O)C=O	100	97	40
Cl.N#Cc1ccc(-c2ccc(C(=O)Nc3ccc4c(c3)CCN(C3CCC3)CC4)nc2)cn1	85	15	24
O=C(CCc1c[nH]cn1)Nc1cccc(-c2cccc(-c3nc4cc(C(F)(F)F)ccc4[nH]3)c2)c1	100	99	17
CCN(CCCN1CCCCC1)c1cc(C)nc(Nc2ccc(C)cc2Cl)n1.O=C(O)C(F)(F)F	93	25	44
